In PubChem BioAssay (EPA / NIEHS):
Activity calls are given as the source filed them. Rule for the calls: active = hit-call score of the fitted dose curve at least 0.9, where 1 is the maximum; inactive = score below 0.9.

Columns and labels:
Settings in all cases: mRNA level, 48 h; actives raise or lower the signal
[1] = read-out: MicroRNA 122 (MIR122), gene 406906; assay: LTEA_HepaRG_MIR122: Life Technologies and Expression Analysis (LTEA) Assay for MicroRNA 122 (MIR122) using HepaRG (AID 2283516); note: the transcript read is the microRNA miR-122
How it was run: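 Differentiated human HepaRG cells in serum-free induction medium exposed 48 h to 8 half-log concentrations from 100 uM in 0.5% DMSO, duplicate. MIR122 quantified by Fluidigm TaqMan qRT-PCR, normalised to ACTB, GAPDH, POLR2A; fold change fitted bidirectionally versus DMSO.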

[2] = read-out: matrix metalloproteinase-10 (MMP10), MMP10 (gene 4319); assay: LTEA_HepaRG_MMP10: Life Technologies and Expression Analysis (LTEA) Assay for matrix metalloproteinase-10 (MMP10) using HepaRG (AID 2283517)
How it was run: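 HepaRG, collagen I, ~100,000 cells/well; serum-free induction medium; 48 h exposure, duplicate, 8-pt half-log to 100 uM, 0.5% DMSO. Readout: TaqMan qRT-PCR, normalized to ACTB/GAPDH/POLR2A; bidirectional fit vs DMSO.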

[3] = read-out: MYC, MYC (gene 4609); assay: LTEA_HepaRG_MYC: Life Technologies and Expression Analysis (LTEA) Assay for MYC using HepaRG (AID 2283518)
How it was run: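 Expression changes were scored by TaqMan qRT-PCR with ACTB, GAPDH and POLR2A normalization. Cultures in serum-free induction medium received duplicate 8-point concentration series, highest 100 uM, for 48 h; DMSO (0.5%) served as baseline.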

[4] = read-out: matrix metalloproteinase-3 (MMP3), MMP3 (gene 4314); assay: LTEA_HepaRG_MMP3: Life Technologies and Expression Analysis (LTEA) Assay for matrix metalloproteinase-3 (MMP3) using HepaRG (AID 2283519)
How it was run: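 Differentiated human HepaRG cells, plated 48 h on collagen I, were exposed in duplicate for 48 h in serum-free induction medium to eight half-log concentrations up to 100 uM in 0.5% DMSO. MMP3 mRNA was quantified by TaqMan qRT-PCR, normalised to ACTB, GAPDH and POLR2A.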

[5] = read-out: Paternally Expressed 10 (PEG10), PEG10 (gene 23089); assay: LTEA_HepaRG_PEG10: Life Technologies and Expression Analysis (LTEA) Assay for Paternally Expressed 10 (PEG10) using HepaRG (AID 2283520)
How it was run: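 Differentiated HepaRG cells exposed 48 h in serum-free induction medium to eight half-log concentrations topping at 100 uM, 0.5% DMSO, in duplicate. PEG10 mRNA quantified by TaqMan qRT-PCR, normalized to ACTB, GAPDH and POLR2A; bidirectional fit versus DMSO.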

[6] = read-out: Nuclear factor NF-kappa-B p105 subunit (Homo sapiens) (UniProt P19838); assay: LTEA_HepaRG_NFKB1: Life Technologies and Expression Analysis (LTEA) Assay for Nuclear Factor Kappa B Subunit 1 (NFKB1) using HepaRG (AID 2283521)
How it was run: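 Differentiated human HepaRG cells were exposed for 48 h in serum-free induction medium to eight concentrations (top 100 uM, half-log steps, 0.5% DMSO), in duplicate. NFKB1 mRNA was measured by TaqMan qRT-PCR, normalized to ACTB/GAPDH/POLR2A, and fitted bidirectionally against DMSO.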

[7] = read-out: Protein phosphatase 2A (PPP2R4), PTPA (gene 5524); assay: LTEA_HepaRG_PPP2R4: Life Technologies and Expression Analysis (LTEA) Assay for Protein phosphatase 2A (PPP2R4) using HepaRG (AID 2283522)
How it was run: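 Differentiated human HepaRG cells in serum-free induction medium were exposed 48 h to 8 concentrations (top 100 µM, half-log steps, duplicate) in 0.5% DMSO. PPP2R4 mRNA was measured by TaqMan qRT-PCR, normalised to ACTB, GAPDH and POLR2A, and fitted bidirectionally versus DMSO.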

[8] = read-out: Phosphatase and tensin (PTEN), PTEN (gene 5728); assay: LTEA_HepaRG_PTEN: Life Technologies and Expression Analysis (LTEA) Assay for Phosphatase and tensin (PTEN) using HepaRG (AID 2283523)
How it was run: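 Differentiated human HepaRG cells, plated 48 h then switched to serum-free induction medium, were exposed in duplicate for 48 h to eight half-log concentrations up to 100 uM in 0.5% DMSO. PTEN mRNA measured by TaqMan qRT-PCR, normalized to ACTB/GAPDH/POLR2A, bidirectional fit versus DMSO.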

[9] = read-out: solute carrier (SLC22A1), SLC22A1 (gene 6580); assay: LTEA_HepaRG_SLC22A1: Life Technologies and Expression Analysis (LTEA) Assay for solute carrier (SLC22A1) using HepaRG (AID 2283524)
How it was run: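 Human HepaRG cells were plated 48 h, switched to serum-free induction medium, then exposed in duplicate for 48 h to 8-point half-log series from 100 uM in 0.5% DMSO. SLC22A1 mRNA measured by qRT-PCR, normalized to ACTB/GAPDH/POLR2A, fitted bidirectionally versus DMSO.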

[10] = read-out: Pyruvate Dehydrogenase Kinase 4 (PDK4), PDK4 (gene 5166); assay: LTEA_HepaRG_PDK4: Life Technologies and Expression Analysis (LTEA) Assay for Pyruvate Dehydrogenase Kinase 4 (PDK4) using HepaRG (AID 2283525)
How it was run: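 Differentiated human HepaRG cells, pre-cultured 48 h, were exposed in duplicate for 48 h in serum-free induction medium to eight half-log concentrations up to 100 uM in 0.5% DMSO. PDK4 mRNA was quantified by qRT-PCR, normalized to ACTB, GAPDH and POLR2A, bidirectional fitting versus DMSO.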

[11] = read-out: Nuclear factor erythroid 2-related factor 2 (Homo sapiens) (UniProt Q16236); assay: LTEA_HepaRG_NFE2L2: Life Technologies and Expression Analysis (LTEA) Assay for Nuclear factor erythroid 2-related factor 2 (NFE2L2) Transcription Factor using HepaRG (AID 2283527)
How it was run: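 Differentiated human HepaRG cells in serum-free induction medium were exposed for 48 h to eight concentrations (top 100 uM, half-log dilutions, 0.5% DMSO), in duplicate. NFE2L2 mRNA was quantified by TaqMan qRT-PCR, normalized to ACTB, GAPDH and POLR2A, with bidirectional fitting versus DMSO.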

[12] = read-out: Signal transducer and activator of transcription 3 (Homo sapiens) (UniProt P40763); assay: LTEA_HepaRG_STAT3: Life Technologies and Expression Analysis (LTEA) Assay for Signal transducer and activator of transcription (STAT3) using HepaRG (AID 2283529)
How it was run: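 Differentiated human HepaRG cells in serum-free induction medium were exposed in duplicate for 48 h to eight half-log concentrations up to 100 uM in 0.5% DMSO. STAT3 mRNA was quantified by TaqMan qRT-PCR, normalized to ACTB, GAPDH and POLR2A, and fitted bidirectionally against DMSO.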

[13] = read-out: solute carrier (SLCO1B1), SLCO1B1 (gene 10599); assay: LTEA_HepaRG_SLCO1B1: Life Technologies and Expression Analysis (LTEA) Assay for solute carrier (SLCO1B1) using HepaRG (AID 2283530)
How it was run: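 Human HepaRG cultures treated for 48 h with an eight-concentration half-log series topping at 100 uM; SLCO1B1 measured by qRT-PCR and fitted bidirectionally relative to DMSO.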

[14] = read-out: sulfotransferase 2A1 (SULT2A1), SULT2A1 (gene 6822); assay: LTEA_HepaRG_SULT2A1: Life Technologies and Expression Analysis (LTEA) Assay for sulfotransferase 2A1 (SULT2A1) using HepaRG (AID 2283531)
How it was run: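 Gene-expression endpoint in a human liver cell line: SULT2A1 mRNA change after 48 h chemical treatment, curves fitted in both directions relative to 0.5% DMSO vehicle. Concentrations spanned eight half-log steps from 100 uM.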

[15] = read-out: Transforming Growth Factor (TGFA), TGFA (gene 7039); assay: LTEA_HepaRG_TGFA: Life Technologies and Expression Analysis (LTEA) Assay for Transforming Growth Factor (TGFA) using HepaRG (AID 2283532)
How it was run: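 Differentiated human HepaRG cells, plated 48 h then switched to serum-free induction medium, were exposed in duplicate for 48 h to 8-point half-log series from 100 uM in 0.5% DMSO. TGFA mRNA measured by qRT-PCR, normalized to ACTB/GAPDH/POLR2A, bidirectional fit versus DMSO.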

[16] = read-out: Transforming Growth Factor (TGFB1), TGFB1 (gene 7040); assay: LTEA_HepaRG_TGFB1: Life Technologies and Expression Analysis (LTEA) Assay for Transforming Growth Factor (TGFB1) Transporter using HepaRG (AID 2283533)
How it was run: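 Eight-point concentration-response (max 100 uM, half-log) in HepaRG under serum-free induction conditions, 48 h. TGFB1 mRNA by qRT-PCR, housekeeping-normalized.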

[17] = read-out: TIMP1, TIMP1 (gene 7076); assay: LTEA_HepaRG_TIMP1: Life Technologies and Expression Analysis (LTEA) Assay for TIMP1 using HepaRG (AID 2283534)
How it was run: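 TIMP1 induction or repression in HepaRG cells after 48 h chemical exposure (eight concentrations, highest 100 uM), assessed by normalized qRT-PCR with bidirectional fitting to DMSO controls.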

[18] = read-out: Tumor necrosis factor receptor 1 (TNFRSF1A), TNFRSF1A (gene 7132); assay: LTEA_HepaRG_TNFRSF1A: Life Technologies and Expression Analysis (LTEA) Assay for Tumor necrosis factor receptor 1 (TNFRSF1A) using HepaRG (AID 2283535)
How it was run: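 Assay uses 48 h chemical treatment of differentiated HepaRG monolayers, tested in duplicate at eight concentrations from 100 uM downward in 0.5% DMSO. mRNA is normalized to ACTB, GAPDH and POLR2A, with induction or suppression fitted relative to vehicle.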

[19] = read-out: NAD(P)H dehydrogenase [quinone] 1 (NQO1), NQO1 (gene 1728); assay: LTEA_HepaRG_NQO1: Life Technologies and Expression Analysis (LTEA) Assay for NAD(P)H dehydrogenase [quinone] 1 (NQO1) using HepaRG (AID 2283526)
How it was run: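 Differentiated human HepaRG cells in serum-free induction medium, dosed in duplicate for 48 h at 8 half-log concentrations up to 100 uM in 0.5% DMSO. NQO1 mRNA by qRT-PCR normalized to ACTB, GAPDH, POLR2A; bidirectional fit versus DMSO baseline.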

[20] = read-out: succinate dehydrogenase complex iron sulfur subunit B (SDHB), SDHB (gene 6390); assay: LTEA_HepaRG_SDHB: Life Technologies and Expression Analysis (LTEA) Assay for succinate dehydrogenase complex iron sulfur subunit B (SDHB) using HepaRG (AID 2283528)
How it was run: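 HepaRG, 48 h exposure, 8-pt half-log series from 100 uM in 0.5% DMSO, duplicates. Readout: SDHB mRNA by Fluidigm qRT-PCR vs housekeeping genes; bidirectional fit relative to DMSO.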

Measured: AC50

Chain of Signal transducer and activator of transcription 3 (Homo sapiens) (P40763 whole entry, looked up): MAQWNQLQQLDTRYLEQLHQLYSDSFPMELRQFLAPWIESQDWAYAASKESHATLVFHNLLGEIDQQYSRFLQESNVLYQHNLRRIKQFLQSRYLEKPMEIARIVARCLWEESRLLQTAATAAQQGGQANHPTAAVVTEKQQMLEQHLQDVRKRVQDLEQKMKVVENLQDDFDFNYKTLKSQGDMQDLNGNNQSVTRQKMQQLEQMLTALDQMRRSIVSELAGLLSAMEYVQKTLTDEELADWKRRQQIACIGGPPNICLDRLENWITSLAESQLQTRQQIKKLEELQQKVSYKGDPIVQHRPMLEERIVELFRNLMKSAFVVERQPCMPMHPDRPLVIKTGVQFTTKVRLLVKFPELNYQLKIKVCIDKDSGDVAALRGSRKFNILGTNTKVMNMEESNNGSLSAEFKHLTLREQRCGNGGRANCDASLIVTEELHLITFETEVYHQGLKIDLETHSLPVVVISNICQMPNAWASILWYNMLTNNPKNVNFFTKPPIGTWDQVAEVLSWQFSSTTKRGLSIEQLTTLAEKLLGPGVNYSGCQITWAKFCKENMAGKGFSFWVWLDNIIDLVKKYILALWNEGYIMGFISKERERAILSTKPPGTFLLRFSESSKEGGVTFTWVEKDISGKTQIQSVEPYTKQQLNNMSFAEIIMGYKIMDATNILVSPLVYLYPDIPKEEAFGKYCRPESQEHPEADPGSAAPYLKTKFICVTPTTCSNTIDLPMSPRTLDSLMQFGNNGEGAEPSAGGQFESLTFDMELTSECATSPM
Chain of Nuclear factor NF-kappa-B p105 subunit (Homo sapiens) (P19838 whole entry, looked up): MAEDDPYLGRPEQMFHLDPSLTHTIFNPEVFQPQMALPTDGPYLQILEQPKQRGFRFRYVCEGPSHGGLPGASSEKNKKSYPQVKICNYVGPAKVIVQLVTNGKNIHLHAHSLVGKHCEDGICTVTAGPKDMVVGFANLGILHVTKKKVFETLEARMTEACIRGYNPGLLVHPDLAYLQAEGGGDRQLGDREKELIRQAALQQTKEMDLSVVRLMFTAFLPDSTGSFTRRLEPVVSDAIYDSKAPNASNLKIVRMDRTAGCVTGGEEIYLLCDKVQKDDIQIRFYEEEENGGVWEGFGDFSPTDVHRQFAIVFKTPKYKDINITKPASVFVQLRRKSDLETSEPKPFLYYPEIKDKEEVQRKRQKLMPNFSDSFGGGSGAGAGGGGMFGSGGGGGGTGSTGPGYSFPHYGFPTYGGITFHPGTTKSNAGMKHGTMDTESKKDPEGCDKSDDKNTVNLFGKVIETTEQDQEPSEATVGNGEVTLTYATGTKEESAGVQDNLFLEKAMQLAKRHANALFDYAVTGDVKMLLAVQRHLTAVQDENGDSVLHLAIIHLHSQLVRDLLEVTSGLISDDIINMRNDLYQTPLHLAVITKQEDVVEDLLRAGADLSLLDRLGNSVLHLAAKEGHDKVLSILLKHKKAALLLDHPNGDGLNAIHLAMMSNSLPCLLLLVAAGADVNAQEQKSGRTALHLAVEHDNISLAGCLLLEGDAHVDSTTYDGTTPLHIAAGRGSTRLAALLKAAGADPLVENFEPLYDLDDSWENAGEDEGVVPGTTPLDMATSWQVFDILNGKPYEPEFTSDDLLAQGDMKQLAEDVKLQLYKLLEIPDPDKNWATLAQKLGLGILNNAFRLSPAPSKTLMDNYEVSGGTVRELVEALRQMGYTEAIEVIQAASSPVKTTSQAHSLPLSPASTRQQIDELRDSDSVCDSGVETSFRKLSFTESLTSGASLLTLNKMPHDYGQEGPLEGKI
Chain of Nuclear factor erythroid 2-related factor 2 (Homo sapiens) (Q16236 whole entry, looked up): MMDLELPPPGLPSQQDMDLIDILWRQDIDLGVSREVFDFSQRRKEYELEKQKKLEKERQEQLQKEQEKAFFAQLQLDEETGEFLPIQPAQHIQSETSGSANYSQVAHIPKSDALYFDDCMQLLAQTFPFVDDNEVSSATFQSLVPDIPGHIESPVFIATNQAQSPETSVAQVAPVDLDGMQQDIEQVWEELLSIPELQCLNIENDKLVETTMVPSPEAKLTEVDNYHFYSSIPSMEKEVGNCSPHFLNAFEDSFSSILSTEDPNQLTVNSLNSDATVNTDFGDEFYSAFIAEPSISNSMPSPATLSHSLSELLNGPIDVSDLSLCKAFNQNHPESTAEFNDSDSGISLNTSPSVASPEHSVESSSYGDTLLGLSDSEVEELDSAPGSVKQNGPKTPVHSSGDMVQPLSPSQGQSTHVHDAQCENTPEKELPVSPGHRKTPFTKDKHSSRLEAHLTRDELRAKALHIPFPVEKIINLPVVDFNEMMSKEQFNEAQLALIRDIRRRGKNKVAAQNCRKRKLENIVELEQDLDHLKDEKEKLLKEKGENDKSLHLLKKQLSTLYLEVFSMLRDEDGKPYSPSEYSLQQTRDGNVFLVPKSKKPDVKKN

CCCCC(CC)COP(=O)(OCC(CC)CCCC)OCC(CC)CCCC (stereo not given)
not listed: [19] | [20]
inactive: all other assays above

Cc1c(C)c2c(c(C)c1O)CCC(C)(COc1ccc(CC3SC(=O)NC3=O)cc1)O2 (stereo not given)
active: [1] 83.9 µM | [2] 48.5 µM | [5] 91.5 µM | [6] 77 µM | [13] 24.7 µM | [14] 93.4 µM | [16] 12 µM | [17] 50 µM
not listed: [9]
inactive: all other assays above

Cc1cc(Cc2ccc(N)c(C)c2)ccc1N
not listed: [19]
inactive: all other assays above

Cc1ccc(-c2cc(C(F)(F)F)nn2-c2ccc(S(N)(=O)=O)cc2)cc1
inactive: [1] | [2] | [4] | [7] | [8] | [10] | [20] | [13]
active: [3] 67.3 µM | [5] 64.2 µM | [6] 70.2 µM | [9] 55.9 µM | [11] 62.7 µM | [12] 89.2 µM | [14] 83.6 µM | [15] 73.1 µM | [16] 84.2 µM | [17] 88 µM | [18] 93.5 µM

CC(C)c1cccc(C(C)C)c1
not listed: [19]
inactive: all other assays above

COC(=O)CCCC(=O)OC
not listed: [9] | [19]
inactive: all other assays above

Cc1cn([C@H]2C=C[C@@H](CO)O2)c(=O)[nH]c1=O
not listed: [6] | [18]
inactive: all other assays above
